Screening data: PubChem BioAssay, National Center for Advancing Translational Sciences (NCATS)
Rows were chosen to be rich in hits. Some 2.4% of all compounds tested hit in one or more screens of this group.
PINK1 modulator: A Quantitative High throughput Screen to Identify Chemical Modulators of PINK1 Expression | PINK1 immunofluorescence, high-content cytometry, 24 h | 410,000 compounds, 0.2% hits | AID 624263, 2012 | Potency, µM (doses to about 76.6 µM), actives largely listed as activators; active means well fitted activation curve with a large enough effect; inconclusive means small, poorly fitted or top-dose-only effect; cell line not stated here; further: nearly all actives have a fitted effect of over 65% in size
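Measures PINK1 amount and localization on or inside mitochondria by immunofluorescence. Stable cells get compounds at 5 concentrations for 24 hours before fixation and staining; CCCP controls included.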
A549 tox-1: Nrf2 qHTS screen for inhibitors: counterscreen for cytotoxicity | A549 ARE-Fluc cells, CellTiter-Fluor viability, 18-24 h | Potency, µM (top dose mostly 46 µM), actives largely listed as inhibitors | 390,000 compounds, 0.16% hits
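A549 ARE-Fluc cells in 5% FBS OPTI-MEM, 5000 cells/well, rested 2 h then exposed to compounds in concentration-response for 18-24 h at 37 °C. Viability by CellTiter-Fluor fluorescence (Ex 405/Em 525) after 30 min; luciferase luminescence (BugLite, 15 min, RT) read afterwards.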
Epigenetic reg: Quantitative High-Throughput Screen for Regulators of Epigenetic Control. murine LDR cells, GFP reporter derepression, 30 h. Potency, µM (top dose mostly 53.9 µM), actives largely listed as activators. 280,000 compounds, 0.2% hits. AID 1865, 2009; further: nearly all actives have a fitted effect of over 60% in size
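Reporter derepression read as number of fluorescent GFP-positive objects, 20-120 um in size, counted by laser-scanning cytometer. Mouse LDR line with an epigenetically silenced CMV-GFP locus; compound incubation 30 h, 37 C.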
Nrf2 inh: Nrf2 qHTS screen for inhibitors; AID 504444, 2011; Potency, µM (titrated, usually from 46 µM), usual class: inhibitors; A549 ARE-Fluc reporter, luciferase luminescence, 18-24 h; 360,000 compounds, 2.1% hits; further: nearly all actives have a fitted effect of over 60% in size
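A549 ARE_Fluc cells, 5000/well, 5% FBS OPTI-MEM; compounds in dose-response, 18-24 h at 37 °C/5% CO2; CellTiter-Fluor viability read (Ex 405/Em 525), then BugLite luciferase luminescence = Nrf2 activity.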
Nrf2 ARE act: qHTS of Nrf2 Activators; AREc32 ARE-luciferase reporter (MCF7-derived line), luminescence, 24 h; Potency, µM (series often up to 46.1 µM), actives largely listed as activators; 410,000 compounds, 0.31% hits; AID 624171, 2012; further: nearly all actives have a fitted effect of over 65% in size
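Each well held 1000 AREc32 cells, which were incubated with compound for 24 hr at 37 deg C after overnight attachment, and ARE reporter activity was quantified by firefly luciferase luminescence.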
FLuc enzyme inh: Nrf2 qHTS screen for inhibitors: Purified Fluc Biochemical Counterscreen for Hit Validation; shares compounds with Nrf2 inh; purified firefly luciferase, luminescence inhibition; Potency, µM (doses to about 57.5 µM), hits mostly inhibitors; 1,400 compounds, 4% hits; AID 720522, 2013; further: nearly all actives have a fitted effect of over 65% in size
Target sequence (P08659 whole entry, looked up): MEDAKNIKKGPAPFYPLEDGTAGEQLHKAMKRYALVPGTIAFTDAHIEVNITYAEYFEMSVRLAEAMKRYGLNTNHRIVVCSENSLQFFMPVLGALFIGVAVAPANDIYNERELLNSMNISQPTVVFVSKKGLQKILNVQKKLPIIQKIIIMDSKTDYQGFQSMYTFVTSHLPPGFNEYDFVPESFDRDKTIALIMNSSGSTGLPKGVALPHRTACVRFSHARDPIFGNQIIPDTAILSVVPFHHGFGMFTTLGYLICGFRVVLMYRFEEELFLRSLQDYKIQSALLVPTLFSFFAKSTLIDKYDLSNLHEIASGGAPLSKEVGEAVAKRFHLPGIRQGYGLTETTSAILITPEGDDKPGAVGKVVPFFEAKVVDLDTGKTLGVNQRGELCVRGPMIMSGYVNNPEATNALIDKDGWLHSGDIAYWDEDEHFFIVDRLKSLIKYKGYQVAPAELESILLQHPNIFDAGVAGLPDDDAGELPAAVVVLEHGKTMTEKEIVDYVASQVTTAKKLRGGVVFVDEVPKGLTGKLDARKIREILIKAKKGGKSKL
A549 tox-2: Nrf2 qHTS screen for inhibitors: A549 ARE-Fluc Cytotoxicity Counterscreen for Hit Validation; shares compounds with Nrf2 inh; A549 ARE-Fluc cells, cytotoxicity counterscreen; Potency, µM (doses to about 46.1 µM), most hits filed as inhibitors; 1,400 compounds, 2% hits; AID 720523, 2013;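 further: cells exposed to compounds for 18 to 24 hours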
Nrf2 ARE inh: Nrf2 qHTS screen for inhibitors: Nrf2 A549 ARE-Fluc Confirmation Assay for Hit Validation. shares compounds with Nrf2 inh. A549 ARE-firefly luciferase reporter, luminescence. Potency, µM (titrated, usually from 46.1 µM), most hits filed as inhibitors. 1,400 compounds, 74% hits. AID 720524, 2013; further: nearly all actives have a fitted effect of over 65% in size
Large screens that a line does not name were inactive (follow-up assays come after a bar, where shown); ! = not confirmed by another sample. Unless noted, the call rests on the fitted dose curve; in most records, active means well fitted curve in the direction sought with a large enough effect; inconclusive means small, poorly fitted or top-dose-only effect, or another doubt; inactive means no such curve, though single readings can be large; an effect the other way counts as inactive or inconclusive.

Cc1cc2nc(-c3ccco3)c(CC(C)(C)C)n2c(C)c1Br	none (no result: A549 tox-1, Epigenetic reg, Nrf2 inh)
COc1cccc(/C=C2\SC(=S)N(c3cccnc3)C2=O)c1OC	none
COc1cc(CN(C)c2ncnc3sccc23)ccc1OC(F)F	Nrf2 inh 9.2µM (no result: Epigenetic reg) | FLuc enzyme inh inactive | A549 tox-2 inactive | Nrf2 ARE inh 8.2µM
CN1CCN(C(=O)CCN2C(=O)/C(=C/c3cccc(Br)c3)SC2=S)CC1	Nrf2 inh inconclusive, Nrf2 ARE act inconclusive (no result: Epigenetic reg)
CCOC(=O)c1sc2nc(C)nc(NCc3ccc(F)cc3)c2c1C	Nrf2 inh inconclusive (no result: Epigenetic reg)
Oc1ccc(Cl)cc1C=Nc1ccccc1Br	none
O=C(Nc1cccc(-c2nn3c(=O)cc(N4CCNCC4)nc3s2)c1)C1CCNCC1	none (no result: PINK1 modulator, Epigenetic reg, Nrf2 ARE act)
Cc1c(C(=O)N2CCCCC2)oc2ccc(S(=O)(=O)N3CC(C)CC(C)C3)cc12 (configuration not stated)	Nrf2 inh 9.2µM | FLuc enzyme inh inactive | A549 tox-2 inactive | Nrf2 ARE inh 9.2µM
Cc1nc(NC(=O)C(Cl)Cl)sc1C(=O)N(C)C	none
Cc1cccc[n+]1CC(=O)/C=C1\N(C)c2ccccc2C1(C)C	A549 tox-1 inconclusive, Nrf2 inh 5.17µM | FLuc enzyme inh inactive | A549 tox-2 inactive | Nrf2 ARE inh 7.31µM
COc1ccc(N(C(C)C(=O)N2CCC(Cc3ccccc3)CC2)S(C)(=O)=O)cc1 (configuration not stated)	Nrf2 inh 6.51µM | FLuc enzyme inh inactive | A549 tox-2 inactive | Nrf2 ARE inh 18.4µM
O=C(NCCc1cccs1)c1ccc(Cn2c(SCc3ccccc3)nc3cccnc32)cc1	Nrf2 inh inconclusive
COc1ccc(COC(=O)c2[nH]c3c(c2C)C(=O)CC(c2ccc(OC)c(OC)c2)C3)cc1 (configuration not stated)	Nrf2 inh 6.5µM | FLuc enzyme inh inactive | A549 tox-2 inactive | Nrf2 ARE inh 6.5µM
Cc1ccc(NC(=O)CSc2nn(-c3ccccc3)c(=S)s2)cc1S(=O)(=O)N(C)C	A549 tox-1 inconclusive, Nrf2 inh 5.8µM | FLuc enzyme inh inactive | A549 tox-2 inactive | Nrf2 ARE inh 7.3µM
COc1ccc(CCN(C)C(=O)Cc2ccc(-c3ccccc3)cc2)cc1OC	Nrf2 inh 5.8µM (no result: Epigenetic reg) | FLuc enzyme inh inactive | A549 tox-2 inactive | Nrf2 ARE inh 18µM
O=c1c2ccccc2sn1-c1ccc(Cl)c(S(=O)(=O)N2CCOCC2)c1	none (no result: Epigenetic reg, Nrf2 ARE act)
CN(Cc1ccccc1)C(=O)c1ccc(NC(=O)Cc2ccc(NC(=O)C3CCCN(C(=O)CCc4ccccc4)C3)cc2)cc1 (configuration not stated)	Nrf2 inh 2.59µM (no result: Epigenetic reg) | FLuc enzyme inh inactive | A549 tox-2 inactive | Nrf2 ARE inh 1.64µM
Cc1ccc2nc(COc3ccccc3NC(=O)c3ccccc3F)cc(=O)n2c1	Epigenetic reg inconclusive (no result: Nrf2 inh)
CCCCOc1cc(C(=O)NCCN(CC)CC)c2ccccc2n1	Nrf2 inh 9.2µM! | FLuc enzyme inh inactive | A549 tox-2 inactive | Nrf2 ARE inh 6.5µM
CCCCOc1ccc(C2C3CN(C(=O)OCC)CC=C3C(C#N)=C(N)C2(C#N)C#N)cc1OC (configuration not stated)	none (no result: Nrf2 inh)
O=C1Cc2c([nH]c3ccc([N+](=O)[O-])cc23)-c2ccccc2N1	A549 tox-1 inconclusive, Nrf2 inh 2.3µM (no result: Epigenetic reg) | FLuc enzyme inh inactive | A549 tox-2 inconclusive | Nrf2 ARE inh 2.3µM
CCc1ccc(OCC(=O)NNC(=S)NC(=O)C2CCCCC2)c(Br)c1	none (no result: Epigenetic reg)
O=C(Cc1nnc(-c2nc3ccccc3[nH]2)o1)Nc1cc(C(F)(F)F)ccc1Cl	none (no result: PINK1 modulator, Epigenetic reg, Nrf2 ARE act)
Cc1ccc(CSc2nc3ccc(NC(=O)COc4ccccc4)cc3s2)cc1	none
CCc1ccc2[nH]c(=O)c(CN(Cc3ccccc3)C(=O)Nc3ccccc3OC)cc2c1	Nrf2 inh 7.31µM | FLuc enzyme inh inactive | A549 tox-2 inactive | Nrf2 ARE inh inconclusive
Cc1ccc(-c2cn(-c3ccccc3)c3[n+]2CCCS3)cc1	A549 tox-1 inconclusive, Epigenetic reg inconclusive, Nrf2 inh 4.6µM | FLuc enzyme inh inactive | A549 tox-2 inactive | Nrf2 ARE inh 6.5µM
CCNC(=S)Nc1cccc([N+](=O)[O-])c1	none (no result: PINK1 modulator, A549 tox-1, Nrf2 inh, Nrf2 ARE act)
COC(=O)c1ccccc1-c1cc(C)cc2c1OC(CNC(=O)c1cnc(C)cn1)C2 (configuration not stated)	none (no result: A549 tox-1, Epigenetic reg, Nrf2 inh, Nrf2 ARE act)
O=C(Cn1cc(CN(Cc2ccccc2)Cc2ccccc2)nn1)Nc1cc(C(F)(F)F)ccc1Cl	none (no result: PINK1 modulator, Epigenetic reg, Nrf2 ARE act)
Cc1ccnc(NC(=O)CCCOc2cc(=O)n(C)c3ccccc23)c1	A549 tox-1 inconclusive, Epigenetic reg inconclusive, Nrf2 inh 4.1µM | FLuc enzyme inh inactive | A549 tox-2 inconclusive | Nrf2 ARE inh 5.8µM
COc1ccc(C(=O)Oc2cc(N)n(S(=O)(=O)c3ccc(C)cc3)n2)cc1	Nrf2 inh 7.3µM (no result: Epigenetic reg) | FLuc enzyme inh inactive | A549 tox-2 inactive | Nrf2 ARE inh 2.1µM
COc1ccc(CN2CCC3(CCC(CNC(=O)c4ccco4)O3)CC2)c(OC)c1C (configuration not stated)	none (no result: A549 tox-1, Epigenetic reg, Nrf2 inh, Nrf2 ARE act)
CCc1ccc(NC(=O)CSc2nnc(-c3ccccc3)n2C)cc1	none (no result: A549 tox-1, Epigenetic reg, Nrf2 inh, Nrf2 ARE act)
CCCNC(=O)c1nnsc1S(=O)c1ccc(Cl)cc1 (configuration not stated)	none
O=C(Nc1cccnc1Cl)c1ccc(Cl)c([N+](=O)[O-])c1	none
COc1ccc(C(=O)Nc2ccc(Cl)c(S(=O)(=O)N3CCOCC3)c2)cc1	Nrf2 inh 9.2µM (not shown: Epigenetic reg) | FLuc enzyme inh 21µM | A549 tox-2 inactive
CCCCNc1c(-c2ccc(OC)c(Sc3ccc(OC)cc3)c2)nc2cnccn12	Nrf2 inh inconclusive (no result: Epigenetic reg)
Cc1ccc(CNc2ncnc3sc(C(=O)N4CCC[C@H]4C(N)=O)c(C)c23)o1	none (no result: A549 tox-1, Epigenetic reg, Nrf2 inh, Nrf2 ARE act)
